Values joined by “and” are separate entries in the source; they are usually repeats but may differ in a detail not shown here. Equal entries are not always repeated. Inconclusive results are not listed. Active and inactive are the calls of the source. Unless noted, calls come from the whole dose curve.

Assay [1] in a line: Nuclear factor erythroid 2-related factor 2/antioxidant responsive element (Nrf2/ARE) small molecule agonists: luciferase reporter gene qHTS assay in human keratinocytes (AID 1919969). Note: nearly all actives have a fitted effect of over 35% in size. Note: potency is the fitted concentration of half-maximal effect.
Assay [2] has as its target Gonadotropin-releasing hormone receptor (Homo sapiens) (UniProt P30968). Description: Human gonadotropin-releasing hormone receptor (GnRHR) small molecule agonists, calcium flux assay in GnRHR-HEK293 cells (AID 1920063). Note: nearly all actives have a fitted effect of over 35% in size. The essentials: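 HEK293 cells stably expressing human GnRHR were dye-loaded for 1 h at 37 C. Compound was added in agonist mode and fluorescence (Ex/Em 480/540) recorded kinetically for 3 min. Fifteen concentrations, triplicates.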
In general terms: A change in cytosolic calcium serves as a functional read-out for many receptors and channels.

In assay [3] the target is KiSS-1 receptor (Homo sapiens) (UniProt Q969F8). As to the kind of experiment: Human kisspeptin (KISS1R) small molecule agonists, calcium flux assay in KISS1R-HEK293 cells (AID 1920064; active = well fitted activation curve with a large enough effect in the repeat runs). An outline of the steps: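 HEK293 cells stably expressing human KISS1R were loaded with calcium dye for 1 h at 37 C, then given compound; fluorescence (Ex/Em 480/540) was read kinetically for 3 min. Fifteen concentrations, triplicate.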

Assay [4] can be described thus: G protein-coupled receptor (GPCR) small molecule agonists, calcium flux assay: HEK293 wild type cell line counter screen (AID 1920065). An outline of the steps: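 Wild-type HEK293 cells plated 18 h, loaded with calcium dye 1 h at 37 C, then compounds added in agonist mode (ATP as positive control). Kinetic fluorescence Ex/Em 480/540 recorded 3 min at 1 sec intervals; 15 concentrations, triplicate.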

Assay [5] in a line: p53 small molecule agonists, cell-based qHTS assay with human liver microsomes: qHTS cell viability counter screen (AID 1963579). Note: nearly all actives have a fitted effect of over 45% in size. An outline of the steps:
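After the 460/530 nm beta-lactamase read, CellTiter-Glo was added to the same wells and luminescence measured after 30 min at room temperature, giving viability of p53RE-bla cells treated 16 h with compounds plus microsomes and NADPH.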
For orientation: qHTS replaces the single test concentration by a dilution series.

Assay [6] can be described thus: p53 small molecule agonists, cell-based qHTS assay with rat liver microsomes: qHTS cell viability counter screen (AID 1963580). Note: nearly all actives have a fitted effect of over 45% in size. An outline of the steps: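 Intracellular ATP, by CellTiter-Glo luminescence, defines viability. HCT-116 p53RE-bla cells, 4,000 per well, were compound-treated in the presence of rat liver microsomes and NADPH for 16 h at 37 C.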
Assay [7] is described as follows: p53 small molecule agonists, cell-based qHTS assay: qHTS cell viability counter screen (AID 1963581). Note: nearly all actives have a fitted effect of over 45% in size. The essentials:
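p53RE-bla HCT-116 cells, compounds added 5 h after plating and incubated 16 h at 37 C. Cytotoxicity measured in the same wells as intracellular ATP by CellTiter-Glo luminescence after 30 min at room temperature.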

In assay [8] the target is 5-hydroxytryptamine receptor 2A (Homo sapiens) (UniProt P28223). As to the kind of experiment: 5-hydroxytryptamine receptor 2A (HTR2A) small molecule antagonists, cell-based qHTS assay (AID 1963586). Note: nearly all actives have a fitted effect of over 45% in size. The essentials:
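Antagonist-mode intracellular calcium assay: DOI (4 nM) added after 5 min compound pre-incubation at room temperature to dye-loaded HTR2A-CHO cells. Fluorescence followed for 3 min, sampled every second.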

For assay [9] the target is unchanged. Description: 5-hydroxytryptamine receptor 2A (HTR2A) small molecule agonists, cell-based qHTS assay (AID 1963587). Note: nearly all actives have a fitted effect of over 30% in size. The essentials:
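Kinetic calcium-flux fluorescence (2 min, 1 sec intervals) after compound addition in agonist mode. HTR2A-CHO cells were cultured 18 h, then dye-loaded 1 h at 37 C.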

Assay [10] has as its target Muscarinic acetylcholine receptor M1 (Homo sapiens) (UniProt P11229). Description: Cholinergic receptor muscarinic 1 (CHRM1) small molecule antagonists, cell-based qHTS assay (AID 1963588). Note: nearly all actives have a fitted effect of over 40% in size. An outline of the steps:
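CHRM1-CHO calcium-flux assay, antagonist mode. Cells were seeded 18 h, dye-loaded 1 h at 37 C and given compound for 5 min at RT, then acetylcholine was added at 50nM. FDSS fluorescence was read 3 min; 15 concentrations, three runs.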

The target is the same in assay [11]. Description: Cholinergic receptor muscarinic 1 (CHRM1) small molecule agonists, cell-based qHTS assay (AID 1963589). Note: nearly all actives have a fitted effect of over 35% in size. The essentials: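 CHO cells stably expressing human CHRM1 were loaded with calcium dye for 1 h at 37 C, then compound was added in agonist mode. Intracellular calcium fluorescence was followed kinetically at 1 s intervals. Fifteen concentrations were tested in three independent runs.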

Assay [12] addresses Beta-2 adrenergic receptor (Homo sapiens) (UniProt P07550). As to the kind of experiment: Adrenergic beta2 receptor (ADRB2) small molecule antagonists, cell-based qHTS assay (AID 1963592). Note: series mostly up to about 92 µM; nearly all actives have a fitted effect of over 50% in size. An outline of the steps:
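Cells (CHO, stable ADRB2 overexpression) incubated 18-20hr at 37C; compounds added from DMSO; agonist mix (1nM isoproterenol, 100uM IBMX, 25uM Ro-20-1724) added; 0.5hr RT; d2-cAMP and anti-cAMP-cryptate added; 1hr RT; 665/615 nm read.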

Assay [13] has as its target D(2) dopamine receptor (Homo sapiens) (UniProt P14416). As to the kind of experiment: Dopamine D2 receptor (DRD2) small molecule antagonists, cell-based qHTS assay (AID 1963595; active = well fitted inhibition curve with a large enough effect in the signal ratio in the repeat runs, with a control signal flat; the % refers to the signal ratio). An outline of the steps:
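HEK293 cells stably expressing DRD2, preincubated with 0.1 mM Ro20-1724 and compounds 10 min, were stimulated with 200 nM NKH477 plus 12 nM quinpirole for 30 min at room temperature; cAMP measured by HTRF (665/620 nm).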

The target is the same in assay [14]. Description: Dopamine D2 receptor (DRD2) small molecule agonists, cell-based qHTS assay (AID 1963594). Note: nearly all actives have a fitted effect of over 35% in size. An outline of the steps: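 cAMP accumulation in DRD2-HEK293 cells measured by HTRF after 1 h detection; compounds added 10 min before NKH477 (200nM […]) forskolin-analogue stimulation, 30 min at room temperature, with Ro20-1724 present at 0.1 mM final.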

The nature of assay [15]: cAMP Responsive Elements (CRE) small molecule agonists, cell-based qHTS assay (AID 1963590). An outline of the steps: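 CRE-bla HEK 293T cells, 2,000/well in DMEM with 10% dialyzed FBS and 25 mM HEPES, pre-incubated 18 h at 37 C, then exposed to compound 3 h at 37 C. Beta-lactamase reporter read with LiveBLAzer B/G FRET substrate after 2 h at room temperature.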
A short description of assay [16]: cAMP Responsive Elements (CRE) small molecule antagonists, cell-based qHTS assay (AID 1963591; active = well fitted inhibition curve with a large enough effect in the signal ratio in the repeat runs, not every such curve was filed as active; the % refers to the signal ratio). The essentials: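 CRE-bla HEK293T cells plated 18 h, then given compound plus NKH477 at 0.25 uM final for 3 h at 37C. Beta-lactamase reporter read with LiveBLAzer B/G FRET substrate after 2 h at room temperature.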
The target in assay [17] is Beta-2 adrenergic receptor (Homo sapiens) (UniProt P07550). As to the kind of experiment: Adrenergic beta2 receptor (ADRB2) small molecule agonists, cell-based qHTS assay (AID 1963593).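 Note: CHO cells stably overexpressing human ADRB2.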 An outline of the steps:
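CHO cells stably over-expressing ADRB2 were plated overnight at 37C, then dosed with compounds plus a stimulation mix containing 100uM IBMX and 25uM Ro-20-1724 for 0.5hr at room temperature. cAMP was measured by HTRF competition, 1hr.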

Assay [18] can be described thus: p53 small molecule agonists, cell-based qHTS assay with rat liver microsomes (AID 1963578). An outline of the steps: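 Metabolic activation is supplied by rat liver microsomes with NADPH (each 0.5 mg/mL final). p53RE-bla cells incubate with compound 16 h at 37 C; reporter activity is measured by LiveBLAzer fluorescence.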
The nature of assay [19]: p53 small molecule agonists, cell-based qHTS assay with human liver microsomes (AID 1963577).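 Note: p53 response element beta-lactamase reporter cells with liver microsomes plus NADPH.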 The essentials: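 Steps: plate p53RE-bla cells, incubate 5 h at 37 C; add compound in DMSO; add microsomes (0.5 mg/mL final) and NADPH (0.5 mg/mL final); incubate 16 h at 37 C; add LiveBLAzer, 2 h RT; read fluorescence.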

KiSS-1 receptor (Homo sapiens), sequence (Q969F8 whole entry, looked up): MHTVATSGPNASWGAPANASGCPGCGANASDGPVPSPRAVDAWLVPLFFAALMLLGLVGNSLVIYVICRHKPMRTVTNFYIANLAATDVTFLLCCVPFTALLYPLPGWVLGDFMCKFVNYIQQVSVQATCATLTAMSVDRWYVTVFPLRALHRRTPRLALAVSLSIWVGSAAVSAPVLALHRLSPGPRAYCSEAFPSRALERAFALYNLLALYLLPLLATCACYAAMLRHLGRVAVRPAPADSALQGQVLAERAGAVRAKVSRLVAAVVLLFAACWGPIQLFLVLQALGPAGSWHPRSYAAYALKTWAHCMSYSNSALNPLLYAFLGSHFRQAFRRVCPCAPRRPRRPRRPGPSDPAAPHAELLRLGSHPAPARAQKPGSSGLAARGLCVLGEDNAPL
5-hydroxytryptamine receptor 2A (Homo sapiens), sequence (P28223 whole entry, looked up): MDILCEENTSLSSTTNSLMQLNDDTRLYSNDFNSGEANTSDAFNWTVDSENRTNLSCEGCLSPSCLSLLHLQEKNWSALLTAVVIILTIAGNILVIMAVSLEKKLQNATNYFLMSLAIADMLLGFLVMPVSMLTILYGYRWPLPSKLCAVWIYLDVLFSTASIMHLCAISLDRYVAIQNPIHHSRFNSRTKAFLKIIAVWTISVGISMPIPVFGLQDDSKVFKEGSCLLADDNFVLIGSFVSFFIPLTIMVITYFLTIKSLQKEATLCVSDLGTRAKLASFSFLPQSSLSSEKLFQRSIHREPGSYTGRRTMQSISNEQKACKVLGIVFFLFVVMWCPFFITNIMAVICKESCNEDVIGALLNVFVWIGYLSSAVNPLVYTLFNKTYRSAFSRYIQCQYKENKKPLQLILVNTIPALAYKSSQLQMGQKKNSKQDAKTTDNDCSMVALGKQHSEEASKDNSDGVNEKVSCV
Gonadotropin-releasing hormone receptor (Homo sapiens), sequence (P30968 whole entry, looked up): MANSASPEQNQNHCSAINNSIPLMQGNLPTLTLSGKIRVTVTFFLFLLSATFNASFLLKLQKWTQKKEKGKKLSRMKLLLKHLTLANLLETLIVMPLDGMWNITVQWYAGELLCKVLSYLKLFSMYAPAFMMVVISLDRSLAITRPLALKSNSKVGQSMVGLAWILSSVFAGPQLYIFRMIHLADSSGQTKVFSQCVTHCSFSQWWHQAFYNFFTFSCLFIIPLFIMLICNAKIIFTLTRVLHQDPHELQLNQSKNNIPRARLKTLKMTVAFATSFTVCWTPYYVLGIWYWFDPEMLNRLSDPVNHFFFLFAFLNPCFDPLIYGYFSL
D(2) dopamine receptor (Homo sapiens), sequence (P14416 whole entry, looked up): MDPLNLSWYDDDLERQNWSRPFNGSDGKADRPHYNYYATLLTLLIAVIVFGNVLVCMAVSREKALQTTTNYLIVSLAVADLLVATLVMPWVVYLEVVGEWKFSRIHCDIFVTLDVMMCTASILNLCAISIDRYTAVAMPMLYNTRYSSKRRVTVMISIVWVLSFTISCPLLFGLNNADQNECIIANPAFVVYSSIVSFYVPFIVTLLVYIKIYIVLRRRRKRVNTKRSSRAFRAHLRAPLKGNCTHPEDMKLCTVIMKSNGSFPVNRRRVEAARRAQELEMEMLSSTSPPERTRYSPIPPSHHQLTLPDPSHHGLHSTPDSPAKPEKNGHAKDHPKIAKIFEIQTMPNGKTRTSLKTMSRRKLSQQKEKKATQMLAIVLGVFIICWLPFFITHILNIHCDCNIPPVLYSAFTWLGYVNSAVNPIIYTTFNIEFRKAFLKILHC
Muscarinic acetylcholine receptor M1 (Homo sapiens), sequence (P11229 whole entry, looked up): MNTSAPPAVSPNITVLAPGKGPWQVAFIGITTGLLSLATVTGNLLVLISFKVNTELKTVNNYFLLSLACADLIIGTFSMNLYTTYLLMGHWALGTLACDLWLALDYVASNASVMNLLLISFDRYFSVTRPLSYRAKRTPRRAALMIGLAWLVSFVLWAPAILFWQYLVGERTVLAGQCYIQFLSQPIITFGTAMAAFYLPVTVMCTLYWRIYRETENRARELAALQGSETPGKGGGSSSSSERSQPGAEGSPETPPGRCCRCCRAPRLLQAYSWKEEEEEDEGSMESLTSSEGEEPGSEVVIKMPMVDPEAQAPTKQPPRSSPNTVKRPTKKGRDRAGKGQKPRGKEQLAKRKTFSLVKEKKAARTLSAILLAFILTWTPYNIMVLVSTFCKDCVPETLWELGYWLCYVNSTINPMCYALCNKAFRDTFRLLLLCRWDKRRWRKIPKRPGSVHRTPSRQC
Beta-2 adrenergic receptor (Homo sapiens), sequence (P07550 whole entry, looked up): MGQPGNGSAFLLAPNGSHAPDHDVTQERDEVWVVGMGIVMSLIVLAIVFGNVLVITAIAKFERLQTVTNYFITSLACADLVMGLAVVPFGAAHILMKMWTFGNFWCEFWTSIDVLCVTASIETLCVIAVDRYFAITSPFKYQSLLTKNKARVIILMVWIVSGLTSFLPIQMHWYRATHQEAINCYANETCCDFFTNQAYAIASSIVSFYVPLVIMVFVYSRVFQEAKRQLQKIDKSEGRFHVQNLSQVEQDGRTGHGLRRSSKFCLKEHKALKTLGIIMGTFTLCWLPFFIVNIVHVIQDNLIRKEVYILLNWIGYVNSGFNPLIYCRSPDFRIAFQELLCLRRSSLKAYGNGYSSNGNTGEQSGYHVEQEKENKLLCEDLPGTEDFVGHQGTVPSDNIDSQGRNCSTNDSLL

For `CCOP(=S)(NC(C)C)Oc1ccccc1C(=O)OC(C)C` (stereo unspecified), the Potency result in assay [1], in [2], in [3], in assay [4], in assay [5] and in assay [6] was “inactive” in each case. Besides, the Potency entry in assay [7], in [8], in assay [9], in assay [10], in assay [11] and in assay [12] was “inactive” in each case.
With `CCOc1cc(C(C)(C)C)ccc1C1COC(c2c(F)cccc2F)=N1` (stereo unspecified), the Potency entry in assay [1], in assay [2], in assay [3], in [4], in assay [5] and in [6] was “inactive” in each case. Moreover, the Potency entry in [8], in assay [9], in assay [10], in [11], in assay [12] and in assay [13] was “inactive” each time.
As for `C[C@]12CC[C@H]3[C@@H](CCC4=CC(=O)CC[C@@]43C)[C@@H]1CC[C@@H]2O`, the Potency result in assay [1], in [2], in [3], in assay [4], in assay [5] and in assay [6] was “inactive” throughout. Moreover, the Potency entry in assay [7], in [12], in assay [14] and in [13] was “inactive” each time.
Consider `COP(=O)(OC)OC(Br)C(Cl)(Cl)Br` (stereo unspecified), for which the Potency in [1] was 27.3 µM (active) and 54.5 µM (active). Also, the Potency entry in assay [2], in assay [3], in [4], in assay [5], in [6] and in [7] was “inactive” each time. The Potency entry in assay [9], in assay [10], in assay [15], in assay [16], in assay [12] and in [17] was “inactive” in each case. For the same molecule, in assay [14], the Potency result was “inactive”.
For `Cc1cc(SCc2sc(-c3ccc(C(F)(F)F)c(F)c3)nc2C)ccc1OCC(=O)O`, in assay [1], the Potency was 61.1 µM (active). Further, the Potency entry in assay [2], in assay [3], in [4], in [18], in assay [5] and in [7] was “inactive” in each case. In addition, the Potency entry in assay [11], in assay [14] and in [13] was “inactive” each time.
For `COc1nn(CSP(=S)(OC)OC)c(=O)s1`, in [1], the Potency is 68.6 µM (active). The Potency entry in assay [2], in [3], in [4], in assay [8], in assay [9] and in [11] was “inactive” throughout. Also, the Potency entry in [12] is “inactive”.
For `CCOC(=O)CCl`, the Potency result in [1], in assay [2], in [3], in assay [4], in [5] and in assay [6] was “inactive” each time. The Potency entry in [7], in assay [9], in [11], in assay [15], in assay [12] and in assay [14] was “inactive” each time. Further, in [13], the Potency entry is “inactive”.
As to `CC(C)(C)c1ccc(CCOc2ncnc3ccccc23)cc1`, the Potency entry in assay [1], in assay [2], in assay [3], in assay [4], in assay [6] and in assay [7] was “inactive” each time. Besides, the Potency entry in assay [8], in [9], in assay [10], in [11], in assay [15] and in assay [16] was “inactive” each time. The Potency entry in assay [12] and in [13] was “inactive” each time.
Take `CC(C)=CC1C(C(=O)OCc2coc(Cc3ccccc3)c2)C1(C)C` (stereo unspecified): the Potency in assay [1] is 61.2 µM (active) and 61.1 µM (active). Moreover, the Potency entry in assay [2], in [3], in assay [4], in assay [5], in [6] and in assay [7] was “inactive” each time. Moreover, the Potency result in assay [8], in assay [9], in assay [10], in assay [11], in [15] and in [16] was “inactive” in each case. The Potency result in assay [12], in [14] and in assay [13] was “inactive” each time.
With `Oc1cccc(Cl)c1`, the Potency result in [1], in assay [2], in assay [3], in assay [19], in [18] and in assay [5] was “inactive” each time. For the same molecule, the Potency result in assay [6], in [7], in [8], in assay [9], in assay [10] and in [11] was “inactive” in each case. In addition, the Potency entry in [15], in assay [16], in [12], in assay [14] and in [13] was “inactive” throughout.

Values taken from PubChem BioAssay (Tox21).
